# Screening data as filed in PubChem.
# VACV Venus inh: qHTS for Stage-Specific Inhibitors of Vaccinia Orthopoxvirus: Venus Reporter Primary qHTS; Vaccinia virus Venus reporter expression, fluorescence; Potency, µM (highest dose often 36.5 µM), for the others: at the top dose activity change, negative = inhibition, usual class: inhibitors; actives 0.46% (n = 330,000); calls by dose curve; tested in A549 cells; note: potency is the fitted concentration of half-maximal effect; nearly all actives have a fitted effect of over 30% in size
# HCV inh: qHTS Assay for Inhibitors of Hepatitis C Virus (HCV). Huh7.5.1 HCVcc-Cre infection, luciferase reporter, 44 h. Potency, µM (series often up to 41.8 µM), without a hit: top-dose activity change, negative = inhibition, usual class: inhibitors. actives 3.4% (n = 340,000). AID 651820, 2012; active = well fitted inhibition curve with a large enough effect; inconclusive = small, poorly fitted or top-dose-only effect, or another doubt; inactive = no such curve, though single readings can be large or run the other way; note: potency is the fitted concentration of half-maximal effect
#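 Antiviral activity was scored by luciferase reporter output from cells infected with HCVcc-Cre (~0.5 moi) in presence of compound, 44 h infection period, cells seeded 1,000/well 4 h prior.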
# HCMV antiviral: qHTS Assay for inhibitors of the human cytomegalovirus (HCMV); activity change, negative = inhibition, % at 57.5 µM; AID 1259415, 2018; HFF cells, HCMV-luciferase reporter, 72 h; hits give low values; actives 4.5% (n = 410,000); in the data active = activity change below about -60%; inconclusive = no clear call, values can overlap the other calls; inactive = above about -39%
#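 Luciferase read-out from HCMV-luciferase-infected HFFs (MOI 1 PFU/cell) 72 h post infection at 37C; compounds added after 16 h cell attachment; activity normalized between buffer-only basal and Salinomycin (10uM) inhibitor controls.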
# Vaccinia mCherry: qHTS for Stage-Specific Inhibitors of Vaccinia Orthopoxvirus: mCherry Reporter Primary qHTS. Vaccinia virus mCherry reporter infection, fluorescence. Potency, µM (highest dose often 36.5 µM), inactives show at the highest dose activity change, negative = inhibition, hits mostly inhibitors. actives 0.63% (n = 310,000). AID 720579, 2013; calls by dose curve; tested in A549 cells; note: potency is the fitted concentration of half-maximal effect; nearly all actives have a fitted effect of over 35% in size
# LASV entry inh: qHTS for Inhibitors of binding or entry into cells for Lassa Virus | Potency, µM (doses to about 37.9 µM), inactives show at the top dose activity change, negative = inhibition, hits mostly inhibitors | AID 540256, 2011 | actives 1.2% (n = 300,000) | Lassa virus pseudotype entry inhibition, cell reporter; calls by dose curve; tested in HEK293 cells; note: potency is the fitted concentration of half-maximal effect; nearly all actives have a fitted effect of over 50% in size
# Marburg entry inh: qHTS for inhibitors of binding or entry into cells for Marburg Virus. Marburg virus pseudotyped entry inhibition, cell reporter. Potency, µM (series often up to 37.8 µM), inactives show top-dose activity change, negative = inhibition, usual class: inhibitors. actives 1.8% (n = 300,000). AID 540276, 2011; calls by dose curve; tested in HEK293 cells; note: potency is the fitted concentration of half-maximal effect
# Starred values were filed as active, the others as inactive; i = inactive; ? = inconclusive; / = not tested or not shown; + = active, no number; ! = repeats disagree; [ ] = remark or other dose. Sampled rows, rich in hits. Any-hit rate of the full collection: about 7.8%. % is set by controls: 0 for no effect and ±100 for the full control effect.
SMILES,VACV Venus inh,HCV inh,HCMV antiviral,Vaccinia mCherry,LASV entry inh,Marburg entry inh
Clc1cccc(Nc2ncnc3ccc(Br)cc23)c1,?,?,-62*,-10%,-24%,?
Cc1ccc(N2CCn3c2nc2c3c(=O)n(Cc3cccc(Cl)c3)c(=O)n2C)cc1C,-18%,/,-16,-23%,10%[46.1 µM],/
C[C@@H]1[C@@H](c2ccccc2)c2cc3ccccc3nc2-c2nc3ccccc3cc2[C@H]1C(=O)N1CCCC1,/,/,/,/,?,25%[14.2 µM]
O=C(Nc1ccc2c(c1)OCO2)c1cc(-c2ccc(Br)cc2)on1,-4%,/,16,-9%,4%[46.1 µM],6%[46.1 µM]
Cn1c2ccccc2c2cc([N+](=O)[O-])ccc21,5%,?,-19,-5%,-2%,-6%
CC(=O)c1cccc(NS(=O)(=O)c2ccc(NC(=O)N3CCCCC3)cc2)c1,-21%,?,-71*,-12%,?,2.2µM*
Cc1cc(N2CCN(C(=O)c3ccco3)CC2)n2ncnc2n1,/,10%,11,/,-4%,-6%
O=C(NCCc1ccc(Cl)cc1)C(=O)NCC(c1ccco1)S(=O)(=O)c1ccc(Cl)cc1 (stereo not given),?,/,-81*,?,-20%[46.1 µM],/
NCC12CC3CC(C1)CC(c1ccc(Br)cc1)(C3)C2,22µM*,13µM*,-1,?,/,/
CC(=O)NC(=S)NNC(=O)CCc1ccccc1,/,25%,-15,/,/,/
CCOc1ccc(S(=O)(=O)N2CCN(C(=O)c3ccc(Cl)c(S(=O)(=O)N4CCOCC4)c3)CC2)cc1,/,7%,-60*,/,/,/
COc1cccc(OCC(O)CN2CCN(C(c3ccccc3)c3ccccc3)CC2)c1 (stereo not given),/,?,-20,/,/,/
Cc1ccccc1Nc1nc(N)nc(-c2oc3ccccc3c2C)n1,-19%,-56%,-9,i,-4%,?
Cc1cccc(N2O[C@H]3C=C[C@@H]2C3)n1,/,/,38,/,/,/
Cc1c(NS(=O)(=O)c2ccccc2)c(=O)n(-c2ccccc2)n1C,/,12%,-10,/,-19%,?
C[C@H](O)C#Cc1cnc2c(c1)C(=O)N([C@H](C)CO)C[C@@H](C)[C@@H](CN(C)Cc1ccc(-c3ccccc3)cc1)O2,?,/,-71*,?,/,/
c1ccc(Nc2nc(-c3ccccc3)c(-c3ccccc3)s2)cc1,-15%,/,/,-13%,/,/
COc1ccc(-c2noc(-c3ccc(NCc4ccccc4OC)c([N+](=O)[O-])c3)n2)cc1,4%,/,12,-5%,17%[46.1 µM],16%[46.1 µM]
COc1ccc(Cl)cc1CSc1n[nH]c(C)n1,/,-11%,-27,/,19%,16%
CCc1ccccc1NC(=O)CSc1nc2n[nH]c(C)c2c(=N)n1-c1cccc(OC)c1,/,?,3,/,-13%,?
COC(=O)C(C(=O)OC)C(C(=O)OC)C(C(=O)OC)C(=O)OC,-8%,5%,-88*,-7%,17%,?
NCCCC[C@H]1CNC(=O)C(=O)N1CCCCC1CCCCC1,0%,17%,-3,-6%,/,/
COc1cccc(NC(=S)/C(=C(\[O-])c2cc(C)n(-c3ccccc3F)c2C)[n+]2ccc(N(C)C)cc2)c1,/,?,-95*,/,/,/
COc1cccc(C(=O)Nc2cccc(C(=O)OCc3cc(=O)n4c5c(sc4n3)CCCC5)c2)c1,-13%,/,-10,-14%,19%[46.1 µM],/
Cc1cc(Cl)ccc1NC(=O)CSc1nnc(Cc2cccs2)n1Cc1ccco1,/,?,-6,/,1%,?
SMILES,VACV Venus inh,HCV inh,HCMV antiviral,Vaccinia mCherry,LASV entry inh,Marburg entry inh
COc1ccc(N2CC(O)=C(c3nc(-c4ccc(Br)cc4)cs3)C2=N)cc1,-14%,11%,-67*,-15%,/,/
COc1ccc(N(C)C(=O)NCc2noc3ccc(C)cc23)c(OC)c1,6%,/,-82*,-3%,2%[46.1 µM],/
Cc1ccc(-c2csc(-c3ccncc3)n2)cc1,/,-9%,53,/,/,/
CCOC(=O)N1CCN(S(=O)(=O)c2ccc(C(=O)NNc3nc4c(C)cc(C)cc4s3)cc2)CC1,?,11µM*,-104*,10µM*,?,?
Cc1c(F)cccc1NC(=O)CCCCCC1NC(=O)NC1C (stereo not given),-7%,14%,-71*,-11%,17%,20%
Cc1nc2c(c(C)nn2-c2ccccc2)c(C)c1CCC(=O)Nc1ccc(CN2CCCC2)cc1,-14%,?,-64*,-3%,?,10µM*
O=C(CCC1CCCN(C(=O)CCN2CCCCC2=O)C1)NCc1ccccc1F (stereo not given),-9%,9%,-105*,i,11%[46.1 µM],1%[46.1 µM]
CCCc1cc(C(=O)Nc2ccccc2C(=O)OC)no1,-3%,10µM*,82,i,/,/
O=C(Nc1ccc(Cc2ccncc2)cc1)C1CCC(N2C(=O)C3C4C=CC(C5CC45)C3C2=O)CC1 (stereo not given),/,8.9µM*,-85*,/,?,?
CC1CCCN(S(=O)(=O)c2ccc(N3CCCCS3(=O)=O)cc2)C1 (stereo not given),-12%,/,1,-12%,5%[46.1 µM],/
O=C(Nc1ccc(Cl)c(Cl)c1)Nc1ccc(N2CCCC2)c(S(=O)(=O)Nc2ccccc2Cl)c1,11µM*,?,-99*,13µM*,8.9µM*,?
Cc1cc(N2CCN(C(=O)Nc3ccc(F)cc3F)CC2)c2ccccc2n1,-11%,?,/,-19%,?,-17%
COc1ccc2cc(CNCCOCCOCCNCc3ccc4cc(OC)ccc4c3)ccc2c1,?,4µM*,-98*,?,?,?
Cc1c(Cl)cccc1NC(=O)c1ccc2c(c1)CCCN2S(C)(=O)=O,-10%,/,-2,-12%,22%[46.1 µM],22%[46.1 µM]
Cc1ccc(CNC(=O)c2c(O)nc3ccccn3c2=O)cc1,0%,/,-34,-5%,/,?
O=C(CCCN1C(=O)/C(=C/c2cccs2)SC1=S)Nc1cc([N+](=O)[O-])ccc1O,/,18%,-73*,/,/,/
CC(C)NC(=O)c1cnc(N2CCN(Cc3cccc(F)c3)C2=O)s1,/,/,-19,/,/,/
Cc1ccccc1Nc1c(-c2ccc(N3CCOCC3)cc2)nc2ccc(Br)cn12,-9%,/,19,-18%,-26%[46.1 µM],-13%[46.1 µM]
CC(C)(C)OC(=O)N/N=C/c1ccc(N2CCOCC2)s1,-15%,0%,58,-9%,1.8µM*,11%
O=C(NCCN1CCN(c2cccc(Cl)c2)CC1)Nc1ccccc1C(F)(F)F,-12%,/,-5,-10%,1%[46.1 µM],-4%[46.1 µM]
